This passage reports growth results from PubChem BioAssay (NCI).

What all share (experiment): NCI-60 one-dose screen, 48 h (100 = growth as untreated, 0 = no growth, -100 = all killed)
Holding throughout (conditions): 10 µM unless noted

Test [1] deals with NCI-H23 lung.
In test [2] the test system is NCI-H226 lung.
Test [3] deals with NCI-H322M lung.
For test [4], the system named is HOP-62 NSCLC.
Test [5] relates to NCI-H460 lung.
For test [6], the system named is HOP-92 NSCLC.
Test [7] relates to NCI-H522 lung.
The test system of test [8] is A549/ATCC NSCLC.
In test [9] the test system is 786-0 renal.
Test [10] has as its system COLO 205 colon.
Test [11] concerns DU-145 prostate.
Test [12] relates to K-562 leukemia.
In test [13] the test system is MALME-3M melanoma.
Test [14] has as its system MDA-MB-231 breast.
Test [15] has as its system RXF 393 renal.
Test [16] deals with SF-268 CNS.
Test [17] relates to SF-295 CNS.
Test [18] has as its system SF-539 CNS.
The subject of test [19] is UACC-257 melanoma.
For test [20], the system named is M14 melanoma.

About 83,000 compounds went through this panel and 20% of them were active in at least one assay; those are over-represented in the sample as a whole.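 The endpoint reported here, percent growth, reads 100 for growth as untreated, 0 for no net growth and -100 for all cells dead.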 A number with no mark means an inactive call. Active and inactive are the calls of the source. The calls were made as follows: active = growth percent below 10; inactive = the rest.

As to `Cc1ccc(C(=O)Nc2ccc(CNCCN3CCOCC3)c(C(F)(F)F)c2)cc1C#Cc1cnc2cccnn12`, the growth in [1] is 21.5%; in [2] it was 20.5%; in test [3], 47.9%; in [4], 15.4%; in [5] it was 18.9%; in test [6], -11.9% (active). Moreover, the growth in [7] is 4.82% (active); in [8] it was 19.2%; in test [9] it was 14.2%; in test [10] it was -18.8% (active); in test [11], 33.5%; in test [12], 5.07% (active). The growth in [13] is -44.6% (active); in [14] it was -18.5% (active); in test [15], -54.2% (active); in test [16], 15.6%; in test [17], -24.7% (active); in [18], -69.3% (active). The results for the growth in [19] and in [20] were -45.3% (active) and -7.89% (active), respectively.
As for `COC(=O)c1cccc(NC2=C(Cl)C(=O)C(C)=C(C)C2=O)c1`, the growth in test [1] is 92.4%; in test [2] it was 85.9%; in test [3], 100%; in test [4], 94.8%; in test [5] it was 101%; in test [6] it was 33.9%. For the same compound, the growth is 95.8% in test [7]; 115% in [8]; 104% in [9]; 114% in test [10]; 110% in test [11]; 5.25% (active) in test [12]. The growth in [13] is 95.8%; in test [14] it was 36.5%; in [15] it was 104%; in test [16], 97.4%; in test [17], 108%; in test [18], 99.3%. In addition, the figures for the growth in test [19] and in [20] were 108% and 92.3%, respectively.
With `CN(C)CCCOc1ccc(C(=C(c2ccccc2)C2CCCC2)c2ccc(OCCCN(C)C)cc2)cc1`, the growth in test [1] is -78.8% (active); in [2], -67.5% (active); in test [3], -97% (active); in test [4], -72.6% (active); in test [5], -62.6% (active); in test [6] it was -76.3% (active). For the same compound, the growth in test [7] is -89.8% (active); in test [8], -79.2% (active); in [9] it was -80.4% (active); in [10], -76.2% (active); in test [11] it was -99% (active); in [12], -4.67% (active). Also, the growth in test [13] is -89.6% (active); in [14] it was -86.4% (active); in test [15], -83.1% (active); in [16], -81.9% (active); in [17] it was -82% (active); in test [18], -89.4% (active). The growth in [19] was -88.7% (active); in test [20] it was -80.7% (active).
For the compound `Cc1[nH]c(C(=O)Nc2ccc(C(=O)NCC3CCNCC3)cc2OC(C)C)c(Cl)c1Cl`, the growth in test [1] is 83%; in [2], 83.6%; in test [3] it was 92.1%; in [4], 86.4%; in test [5] it was 34.7%; in test [6], 65.9%. For the same compound, the growth is 90.7% in [7]; 65.4% in [8]; 79.8% in [9]; -13.3% (active) in test [10]; 80.2% in test [11]; 10.6% in test [12]. In addition, the growth in test [13] was 80.1%; in test [14] it was 72.3%; in test [15], 71.3%; in [16] it was 76.6%; in [17], 73.5%; in test [18], 83.8%. The growth in [19] is 101%; in [20] it was 62.4%.
Consider `COc1ccc(C2CC(c3cccc(OCCCCOc4cccc(C5=NN(C(C)=O)C(c6ccc(OC)cc6)C5)c4)c3)=NN2C(C)=O)cc1` (stereo not given), for which the growth in test [1] was 57%; in test [2] it was 62.3%; in test [3] it was 91%; in test [4], 71.3%; in test [5], 66.6%; in test [6], 68.7%. The growth was 53.2% in test [7]; 68.2% in test [8]; 86.3% in test [9]; 82.8% in test [10]; 81.6% in test [11]; 37% in test [12]. The growth in test [13] is 105%; in [14], 77.3%; in test [15] it was 95.2%; in [16], 74.8%; in [17] it was 44.3%; in [18], 81.5%. In addition, the growth in [19] was 46.8%; in test [20] it was 85.3%.
As for `CC1=C(C)C(=O)C(Nc2cccc(C(F)(F)F)c2)=C(Br)C1=O`, the growth in test [1] is 88.8%; in test [2], 83.2%; in test [3], 100%; in [4] it was 81.1%; in [5], 96.4%; in [6], 25%. For the same compound, the growth is 29.2% in test [7]; 94.4% in [8]; 97% in test [9]; 115% in test [10]; 105% in [11]; -17.9% (active) in test [12]. Further, the growth in test [13] is 101%; in test [14], 69.2%; in test [15] it was 105%; in test [16], 97.7%; in test [17] it was 106%; in test [18] it was 96%. Moreover, the growth in test [19] was 88.1%; in test [20], 99%.
As to `CN1CCN(c2ccc(Nc3nc(NCCCNS(=O)(=O)c4ccccc4)c4sccc4n3)cc2)CC1`, the growth in test [1] is 90.6%; in [2] it was 111%; in [3] it was 80.3%; in [4], 105%; in test [5], 36.9%; in test [6] it was 59.2%. In addition, the growth in test [7] is 44.8%; in test [8], 62%; in [9], 7.25% (active); in [10], 49.2%; in test [11], 56.4%; in test [12], 16.7%. Also, the growth in [13] was -42.8% (active); in test [14], 38.1%; in test [15] it was -29.8% (active); in [16], 64.2%; in test [17], 38.4%; in test [18], -71.4% (active). The growth is -15.6% (active) in test [19] and -9.06% (active) in [20].
